Reference: PubChem BioAssay AID1159580 (chemical genetic matrix, 2015)
Several values for one entry are separate records, joined by “and”; a condition that tells them apart may be missing. Identical values can stand only once. Screen size: about 5,500 compounds; about 2,000 (36%) were called active. Roughly 18% stayed inconclusive and do not appear here. Rule as the data show it: active = normalized growth mostly below about 0.91 (no sharp cut-off); inconclusive = no clear call, values can overlap the other calls; inactive = mostly above about 0.92. Some of the results follow.

Assay: chemical genetic growth profiling, strain panel (AID 1159580);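 also: tested at 20 µM; growth read once vehicle control cultures reached saturation at 30 °C; 1 = growth at the plate median or of vehicle wells; lower values mean less growth of the strain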
Settings: growth OD
[1] = S. cerevisiae deletion strains, locus YDL101C, strain DUN1, active compounds read low
[2] = S. cerevisiae deletion strains, locus YGR052W, strain FMP48, active compounds read low
[3] = S. cerevisiae deletion strains, locus YHR030C, strain SLT2, active compounds read low
[4] = S. cerevisiae deletion strains, locus YHR079C, strain IRE1, active compounds read low
[5] = S. cerevisiae deletion strains, locus YHR082C, strain KSP1, active compounds read low
[6] = S. cerevisiae deletion strains, locus YJL095W, strain BCK1, active compounds read low
[7] = S. cerevisiae deletion strains, locus YJR066W, strain TOR1, active compounds read low
[8] = S. cerevisiae deletion strains, locus YKL203C, strain TOR2, active compounds read low
[9] = S. cerevisiae deletion strains, locus YLR113W, strain HOG1, active compounds read low
[10] = S. cerevisiae deletion strains, locus YNL183C, strain NPR1, active compounds read low
[11] = S. cerevisiae deletion strains, locus YNL207W, strain RIO2, active compounds read low
[12] = S. cerevisiae deletion strains, locus YOR119C, strain RIO1, active compounds read low
[13] = S. cerevisiae deletion strains, locus YOR231W, strain MKK1, active compounds read low
[14] = S. cerevisiae deletion strains, locus YPL256C, strain CLN2, active compounds read low
[15] = S. cerevisiae deletion strains, locus YAL013W, strain DEP1, active compounds read low
[16] = S. cerevisiae deletion strains, locus YBR229C, strain ROT2, active compounds read low
[17] = S. cerevisiae deletion strains, locus YCL061C, strain MRC1, active compounds read low
[18] = S. cerevisiae deletion strains, locus YDL134C, strain PPH21, active compounds read low
[19] = S. cerevisiae deletion strains, locus YDR150W, strain NUM1, active compounds read low
[20] = S. cerevisiae deletion strains, locus YEL061C, strain CIN8, active compounds read low
[21] = S. cerevisiae deletion strains, locus YGR078C, strain PAC10, active compounds read low
[22] = S. cerevisiae deletion strains, locus YHR087W, strain rtc3, active compounds read low
[23] = S. cerevisiae deletion strains, locus YJR043C, strain POL32, active compounds read low
[24] = S. cerevisiae deletion strains, locus YJR075W, strain HOC1, active compounds read low
[25] = S. cerevisiae deletion strains, locus YKL190W, strain CNB1, active compounds read low
[26] = S. cerevisiae deletion strains, locus YLR039C, strain RIC1, active compounds read low
[27] = S. cerevisiae deletion strains, locus YLR058C, strain SHM2 (second series), active compounds read low
[28] = S. cerevisiae deletion strains, locus YLR085C, strain ARP6, active compounds read low
[29] = S. cerevisiae deletion strains, locus YLR262C, strain YPT6, active compounds read low
[30] = S. cerevisiae deletion strains, locus YML094W, strain GIM5, active compounds read low
[31] = S. cerevisiae deletion strains, locus YMR219W, strain ESC1, active compounds read low
[32] = S. cerevisiae deletion strains, locus YMR263W, strain SAP30, active compounds read low
[33] = S. cerevisiae deletion strains, locus YNL128W, strain TEP1, active compounds read low
[34] = S. cerevisiae deletion strains, locus YNL153C, strain GIM3, active compounds read low
[35] = S. cerevisiae deletion strains, locus YNL298W, strain CLA4 (second series), active compounds read low
[36] = S. cerevisiae deletion strains, locus YNL322C, strain KRE1, active compounds read low
[37] = S. cerevisiae deletion strains, locus YNR030W, strain Alg12, active compounds read low
[38] = S. cerevisiae deletion strains, locus YPL055C, strain LGE1, active compounds read low
[39] = S. cerevisiae deletion strains, locus YPL241C, strain CIN2, active compounds read low
[40] = S. cerevisiae deletion strains, locus YPR135W, strain CTF4, active compounds read low

Measured: normalized growth

Cc1csc2c(N3CCN(C(=S)Nc4ccc(C(F)(F)F)cc4)CC3)ncnc12
active: [9] 0.826
inactive: S. cerevisiae deletion strains, locus YAR019C, strain CDC15, active compounds read low 0.985 | S. cerevisiae deletion strains, locus YBL105C, strain PKC1, active compounds read low 0.989 | S. cerevisiae deletion strains, locus YBR135W, strain CKS1, active compounds read low 0.981 | S. cerevisiae deletion strains, locus YBR136W, strain MEC1, active compounds read low 0.982 | S. cerevisiae deletion strains, locus YBR160W, strain CDC28, active compounds read low 0.979 | S. cerevisiae deletion strains, locus YDL017W, strain CDC7, active compounds read low 0.992 | S. cerevisiae deletion strains, locus YDL028C, strain MPS1, active compounds read low 0.981 | [1] 0.988 | S. cerevisiae deletion strains, locus YDL108W, strain KIN28, active compounds read low 0.99 | S. cerevisiae deletion strains, locus YDL132W, strain cdc53, active compounds read low 0.998 | S. cerevisiae deletion strains, locus YDL214C, strain PRR2, active compounds read low 0.956 | S. cerevisiae deletion strains, locus YDR052C, strain DBF4, active compounds read low 0.999 | S. cerevisiae deletion strains, locus YDR054C, strain cdc34, active compounds read low 0.997 | S. cerevisiae deletion strains, locus YDR226W, strain ADK1, active compounds read low 0.997 | S. cerevisiae deletion strains, locus YDR477W, strain SNF1, active compounds read low 0.983 | S. cerevisiae deletion strains, locus YER123W, strain YCK3, active compounds read low 0.937 | S. cerevisiae deletion strains, locus YER133W, strain GLC7, active compounds read low 0.974 | S. cerevisiae deletion strains, locus YFL009W, strain cdc4, active compounds read low 0.992 | S. cerevisiae deletion strains, locus YFL029C, strain CAK1, active compounds read low 0.991 | S. cerevisiae deletion strains, locus YFR003C, strain YPI1, active compounds read low 0.992 | S. cerevisiae deletion strains, locus YFR019W, strain FAB1, active compounds read low 0.965 | S. cerevisiae deletion strains, locus YFR028C, strain CDC14, active compounds read low 0.978 | S. cerevisiae deletion strains, locus YGR040W, strain KSS1, active compounds read low 0.959 | [2] 1.02 | S. cerevisiae deletion strains, locus YGR092W, strain DBF2, active compounds read low 0.972 | [3] 0.979 | [4] 0.991 | [5] 1.04 | S. cerevisiae deletion strains, locus YHR205W, strain SCH9, active compounds read low 0.919 | S. cerevisiae deletion strains, locus YIL147C, strain SLN1, active compounds read low 0.992 | [6] 0.982 | S. cerevisiae deletion strains, locus YJL128C, strain PBS2, active compounds read low 0.96 | S. cerevisiae deletion strains, locus YJL157C, strain FAR1, active compounds read low 0.944 | S. cerevisiae deletion strains, locus YJR016C, strain ILV3, active compounds read low 0.993 | S. cerevisiae deletion strains, locus YJR066W, strain TOR1 (second series), active compounds read low 0.928 | [7] 1.06 | S. cerevisiae deletion strains, locus YKL048C, strain ELM1, active compounds read low 0.965 | S. cerevisiae deletion strains, locus YKL067W, strain YNK1, active compounds read low 0.963 | S. cerevisiae deletion strains, locus YKL101W, strain HSL1, active compounds read low 0.944 | S. cerevisiae deletion strains, locus YKL193C, strain SDS22, active compounds read low 0.986 | [8] 1.03 | S. cerevisiae deletion strains, locus YLR133W, strain CKI1, active compounds read low 0.959 | S. cerevisiae deletion strains, locus YLR403W, strain SFP1, active compounds read low 0.956 | S. cerevisiae deletion strains, locus YML070W, strain DAK1, active compounds read low 0.924 | S. cerevisiae deletion strains, locus YMR001C, strain CDC5, active compounds read low 1 | S. cerevisiae deletion strains, locus YMR205C, strain PFK2 (second series), active compounds read low 0.949 | S. cerevisiae deletion strains, locus YMR277W, strain FCP1, active compounds read low 0.987 | S. cerevisiae deletion strains, locus YNL006W, strain LST8, active compounds read low 0.988 | S. cerevisiae deletion strains, locus YNL020C, strain ARK1, active compounds read low 0.956 | S. cerevisiae deletion strains, locus YNL161W, strain CBK1, active compounds read low 0.98 | [10] 0.996 | [11] 0.978 | S. cerevisiae deletion strains, locus YNL222W, strain SSU72, active compounds read low 0.991 | S. cerevisiae deletion strains, locus YNL307C, strain MCK1 (second series), active compounds read low 0.937 | S. cerevisiae deletion strains, locus YOL078W, strain AVO1, active compounds read low 0.992 | S. cerevisiae deletion strains, locus YOL136C, strain PFK27, active compounds read low 0.922 | S. cerevisiae deletion strains, locus YOR061W, strain CKA2, active compounds read low 0.964 | [12] 1.03 | [13] 0.928 | S. cerevisiae deletion strains, locus YOR329C, strain SCD5, active compounds read low 0.986 | S. cerevisiae deletion strains, locus YPL031C, strain PHO85, active compounds read low 0.986 | S. cerevisiae deletion strains, locus YPL153C, strain RAD53, active compounds read low 0.979 | S. cerevisiae deletion strains, locus YPL204W, strain HRR25, active compounds read low 0.941 | S. cerevisiae deletion strains, locus YPL209C, strain IPL1, active compounds read low 0.984 | [14] 0.942 | S. cerevisiae deletion strains, locus YPR025C, strain CCL1, active compounds read low 0.982 | S. cerevisiae deletion strains, locus YPR106W, strain ISR1, active compounds read low 0.975 | S. cerevisiae deletion strains, locus YPR111W, strain DBF20, active compounds read low 0.977 | S. cerevisiae deletion strains, strain NNK1, active compounds read low 0.967 | S. cerevisiae deletion strains, strain TSCII, active compounds read low 0.992

Cc1onc(-c2c(Cl)cccc2Cl)c1C(=O)N1CCN(c2ncnc3scc(-c4ccccc4)c23)CC1
inactive: [15] 0.97 | [16] 1 | [17] 0.994 | [1] 0.979 | [18] 1 | [19] 0.94 | [20] 1.02 | [21] 1 | [3] 0.942 | [22] 1.01 | [23] 0.977 | [24] 0.997 | [25] 1.01 | [26] 0.937 | [27] 1.01 | [28] 1.01 | [29] 0.962 | [30] 1.01 | [31] 1.01 | [32] 0.967 | [33] 1.01 | [34] 0.999 | [35] 1.02 | [36] 1.01 | [37] 1.01 | [38] 1.02 | [39] 1.01 | [40] 0.923

COc1ccccc1C1CCN(c2ncnc3scc(-c4ccccc4)c23)CC1
inactive: [15] 1 | [16] 1.01 | [17] 1 | [1] 1.04 | [18] 0.994 | [19] 1.05 | [20] 1 | [21] 1.01 | S. cerevisiae deletion strains, locus YGR229C, strain SMI1, active compounds read low 1.01 | [3] 1.03 | [22] 0.976 | [23] 1.01 | [24] 1.01 | [25] 1 | [26] 1.02 | [27] 0.984 | [28] 1.03 | [29] 1.01 | [30] 0.992 | [31] 0.996 | [32] 1.02 | [33] 1.02 | [34] 1.01 | [35] 0.994 | [36] 0.992 | [37] 1 | [38] 0.987 | [39] 1.04 | [40] 1.02

CC1=C(C)C(=O)C(CCCCC#CCCCC#CCO)=C(C)C1=O
inactive: [15] 0.995 | S. cerevisiae deletion strains, locus YAL040C, strain CLN3, active compounds read low 0.993 | S. cerevisiae deletion strains, locus YCL061C, strain MRC1 (second series), active compounds read low 1 | S. cerevisiae deletion strains, locus YDR363W, strain ESC2, active compounds read low 0.988 | S. cerevisiae deletion strains, locus YER002W, strain NOP16, active compounds read low 0.996 | [32] 1 | [33] 0.998 | S. cerevisiae deletion strains, locus YNL175C, strain NOP13, active compounds read low 1 | S. cerevisiae deletion strains, locus YNL197C, strain WHI3, active compounds read low 0.997 | S. cerevisiae deletion strains, locus YNL224C, strain SQS1, active compounds read low 0.984 | S. cerevisiae deletion strains, locus YOR083W, strain WHI5 (second series), active compounds read low 0.975

Cc1cc(Oc2c([N+](=O)[O-])cc(C(F)(F)F)cc2[N+](=O)[O-])c2c(Cl)ccc(C)c2n1
active: [15] 0.667 | [16] 0.883 | [18] 0.887 | [20] 0.788 | [2] 0.173 | [21] 0.913 | [3] 0.271 and 0.16 | [4] 0.231 | [5] 0.27 | [22] 0.834 | [6] 0.363 | [23] 0.905 | [7] 0.29 | [24] 0.89 | S. cerevisiae deletion strains, locus YKL171W, strain NNK1, active compounds read low 0.534 | [25] 0.458 | [8] 0.459 | [26] 0.498 | [28] 0.372 | [29] 0.547 | [30] 0.805 | [31] 0.905 | [10] 0.143 | [11] 0.546 | [35] 0.668 | [37] 0.623 | [12] 0.479 | [13] 0.418 | [38] 0.44 | [39] 0.762 | [14] 0.348 | [40] 0.451
inactive: [17] 0.948 | [1] 0.987 | [19] 0.851 | [27] 0.951 | [9] 0.655 | [33] 0.957 | [34] 0.976 | [36] 0.948

COc1ccc(Oc2ccc(C(F)(F)F)cc2[N+](=O)[O-])cc1
active: [40] 0.624
inactive: [15] 0.986 | [16] 0.96 | [17] 0.931 | [1] 0.924 | [18] 1.03 | [19] 0.886 | [20] 1.03 | [21] 0.951 | [3] 0.927 | [22] 0.993 | S. cerevisiae deletion strains, locus YJL187C, strain SWE1, active compounds read low 0.965 | [23] 0.946 | [24] 0.925 | [26] 0.901 | [27] 1.02 | [28] 0.896 | [29] 0.926 | [30] 1.06 | [31] 0.996 | [32] 0.917 | S. cerevisiae deletion strains, locus YMR307W, strain GAS1, active compounds read low 0.911 | [34] 0.947 | [35] 0.987 | [36] 1.01 | [37] 0.924 | [38] 0.898 | [39] 0.952 | S. cerevisiae strains, strain wild type, active compounds read low 0.978
